Here are results for 16 sequences from the OligoGym collection.
Further: reference of the scale not given here.

The target of the first assay is OLFML2A. Nature of the assay: pooled miR-30 sensor sort-seq; sequence = guide strand. As to conditions: shRNA.
For the sequence TTGAGTTTCTCCATCTTCCACT, the sensor-assay potency score (higher = more potent) was -0.593. Turning to TTGTAGGGTAGCTTGTACATGT, the sensor-assay potency score (higher = more potent) was -0.494. Regarding TTCAAACATACAGACATCCAGG, the sensor-assay potency score (higher = more potent) is -0.00393. TTTCCATAGTAGTAGTTGGTGA had a sensor-assay potency score (higher = more potent) of -0.818.

A further assay deals with OLIG1. The assay is described as above. As to conditions: shRNA.
TTGGTTTTCGTTTTTAAGCAAG registered a sensor-assay potency score (higher = more potent) of -1.05. The same measure, in the same setting: the result for TATGTAGCTCTTCAACTGCAAG reads -1.7. The sequence TTACCTATTTTAGTAAATCGGG gave a sensor-assay potency score (higher = more potent) of -0.775. As to TAACGTCTGTAACAAATCGAAA, the sensor-assay potency score (higher = more potent) is -1.41. TCGGCTACTACCAACAACCAAA: the sensor-assay potency score (higher = more potent) was -1.38. As for TACAGCTCTCCAAACAGCTGGT, the sensor-assay potency score (higher = more potent) is -0.013. For TACCTATTTTAGTAAATCGGGA, the sensor-assay potency score (higher = more potent) is -0.985.

Turning to TTTAAGAGCGAAAACTCTCTGC, the sensor-assay potency score (higher = more potent) is -0.0663. Still for that read-out and setting: the result for TTGTTGATTCTGTACACCGTCA reads -0.445. Same read-out and setting: the figure for TTGCTTTCTAAGAAACCCCCAG is -0.585; for TTAACGTCTGTAACAAATCGAA it is -0.686; for TAGTAAATCGGGAACACTGGAT it is -0.186.
